# According to ChEMBL document CHEMBL1961873, “Compounds: GSK PKIS; Assays: Nanosyn kinase panel” (2012):
# Values joined by “and” are separate entries in the source; they are usually repeats but may differ in a detail not shown here. Equal values may be shown once.
# Experiments:
# [1] = target: Mitogen-activated protein kinase kinase kinase kinase 4 (Homo sapiens) (UniProt O95819); conditions: at 1 µM;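 also: reported figure is an averaged inhibition value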
# [2] = target: Dual specificity mitogen-activated protein kinase kinase 1 (Homo sapiens) (UniProt Q02750); conditions: at 0.1 µM
# [3] = target: Dual specificity mitogen-activated protein kinase kinase 1 (Homo sapiens) (UniProt Q02750); conditions: at 1 µM
# [4] = target: Misshapen-like kinase 1 (Homo sapiens) (UniProt Q8N4C8); conditions: at 0.1 µM
# [5] = target: Misshapen-like kinase 1 (Homo sapiens) (UniProt Q8N4C8); conditions: at 1 µM
# [6] = target: T1, Serine/threonine-protein kinase 4 (Homo sapiens) (UniProt Q13043); conditions: at 0.1 µM
# T1 sequence (whole entry): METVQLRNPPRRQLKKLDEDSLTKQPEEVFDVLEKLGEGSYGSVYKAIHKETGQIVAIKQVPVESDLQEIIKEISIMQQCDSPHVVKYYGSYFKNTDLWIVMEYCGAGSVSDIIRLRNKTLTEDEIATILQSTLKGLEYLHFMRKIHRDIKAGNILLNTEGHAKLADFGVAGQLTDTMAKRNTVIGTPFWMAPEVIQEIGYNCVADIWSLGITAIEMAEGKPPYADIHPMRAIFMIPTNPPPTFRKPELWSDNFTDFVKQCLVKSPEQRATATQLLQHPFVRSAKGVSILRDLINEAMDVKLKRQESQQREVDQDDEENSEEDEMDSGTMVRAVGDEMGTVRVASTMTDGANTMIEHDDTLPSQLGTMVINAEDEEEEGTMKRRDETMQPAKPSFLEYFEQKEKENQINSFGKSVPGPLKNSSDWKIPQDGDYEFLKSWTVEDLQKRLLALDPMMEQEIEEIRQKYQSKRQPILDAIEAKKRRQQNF
# [7] = target: T1, Serine/threonine-protein kinase 4 (Homo sapiens); conditions: at 1 µM
# [8] = target: T2, Serine/threonine-protein kinase 3 (Homo sapiens) (UniProt Q13188); conditions: at 0.1 µM
# T2 sequence (whole entry): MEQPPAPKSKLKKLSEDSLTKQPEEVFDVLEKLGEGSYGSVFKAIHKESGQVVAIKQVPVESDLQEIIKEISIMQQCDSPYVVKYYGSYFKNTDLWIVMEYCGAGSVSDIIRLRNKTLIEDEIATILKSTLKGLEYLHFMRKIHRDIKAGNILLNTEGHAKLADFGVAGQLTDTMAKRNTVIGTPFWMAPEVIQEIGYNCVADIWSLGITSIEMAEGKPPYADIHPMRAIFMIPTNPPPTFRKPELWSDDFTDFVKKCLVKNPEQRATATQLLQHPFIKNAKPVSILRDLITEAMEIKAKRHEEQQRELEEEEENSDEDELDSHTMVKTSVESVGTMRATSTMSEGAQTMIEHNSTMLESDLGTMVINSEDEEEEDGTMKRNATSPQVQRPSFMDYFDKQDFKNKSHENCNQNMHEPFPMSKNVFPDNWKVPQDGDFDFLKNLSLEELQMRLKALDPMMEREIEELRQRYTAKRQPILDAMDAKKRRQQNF
# [9] = target: T2, Serine/threonine-protein kinase 3 (Homo sapiens); conditions: at 1 µM
# [10] = target: Serine/threonine-protein kinase 26 (Homo sapiens) (UniProt Q9P289); conditions: at 0.1 µM
# Chain of Serine/threonine-protein kinase 26 (Homo sapiens) (Q9P289 2-416 limits assumed): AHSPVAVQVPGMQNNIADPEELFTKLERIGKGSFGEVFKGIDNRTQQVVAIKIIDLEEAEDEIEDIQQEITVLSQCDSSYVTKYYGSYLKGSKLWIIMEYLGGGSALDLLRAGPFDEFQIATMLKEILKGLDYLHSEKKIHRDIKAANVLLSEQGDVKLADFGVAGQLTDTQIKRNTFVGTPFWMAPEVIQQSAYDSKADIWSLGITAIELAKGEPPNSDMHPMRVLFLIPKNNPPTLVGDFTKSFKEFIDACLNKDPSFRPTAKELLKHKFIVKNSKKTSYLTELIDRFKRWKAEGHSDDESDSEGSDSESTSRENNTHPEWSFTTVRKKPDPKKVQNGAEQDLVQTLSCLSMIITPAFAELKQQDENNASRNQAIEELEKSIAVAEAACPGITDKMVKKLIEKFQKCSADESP
# Chain of Dual specificity mitogen-activated protein kinase kinase 1 (Homo sapiens) (Q02750 whole entry): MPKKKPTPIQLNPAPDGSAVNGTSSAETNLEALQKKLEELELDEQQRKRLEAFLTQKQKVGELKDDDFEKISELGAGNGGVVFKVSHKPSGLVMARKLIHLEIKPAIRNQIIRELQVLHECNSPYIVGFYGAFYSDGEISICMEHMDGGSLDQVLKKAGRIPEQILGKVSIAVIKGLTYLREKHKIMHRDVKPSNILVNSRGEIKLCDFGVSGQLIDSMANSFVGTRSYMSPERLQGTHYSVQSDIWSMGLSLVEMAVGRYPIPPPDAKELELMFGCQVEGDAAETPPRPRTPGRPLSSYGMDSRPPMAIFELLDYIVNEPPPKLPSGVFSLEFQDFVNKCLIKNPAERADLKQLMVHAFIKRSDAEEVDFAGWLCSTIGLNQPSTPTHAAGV
# Chain of Mitogen-activated protein kinase kinase kinase kinase 4 (Homo sapiens) (O95819 2-1239 limits assumed): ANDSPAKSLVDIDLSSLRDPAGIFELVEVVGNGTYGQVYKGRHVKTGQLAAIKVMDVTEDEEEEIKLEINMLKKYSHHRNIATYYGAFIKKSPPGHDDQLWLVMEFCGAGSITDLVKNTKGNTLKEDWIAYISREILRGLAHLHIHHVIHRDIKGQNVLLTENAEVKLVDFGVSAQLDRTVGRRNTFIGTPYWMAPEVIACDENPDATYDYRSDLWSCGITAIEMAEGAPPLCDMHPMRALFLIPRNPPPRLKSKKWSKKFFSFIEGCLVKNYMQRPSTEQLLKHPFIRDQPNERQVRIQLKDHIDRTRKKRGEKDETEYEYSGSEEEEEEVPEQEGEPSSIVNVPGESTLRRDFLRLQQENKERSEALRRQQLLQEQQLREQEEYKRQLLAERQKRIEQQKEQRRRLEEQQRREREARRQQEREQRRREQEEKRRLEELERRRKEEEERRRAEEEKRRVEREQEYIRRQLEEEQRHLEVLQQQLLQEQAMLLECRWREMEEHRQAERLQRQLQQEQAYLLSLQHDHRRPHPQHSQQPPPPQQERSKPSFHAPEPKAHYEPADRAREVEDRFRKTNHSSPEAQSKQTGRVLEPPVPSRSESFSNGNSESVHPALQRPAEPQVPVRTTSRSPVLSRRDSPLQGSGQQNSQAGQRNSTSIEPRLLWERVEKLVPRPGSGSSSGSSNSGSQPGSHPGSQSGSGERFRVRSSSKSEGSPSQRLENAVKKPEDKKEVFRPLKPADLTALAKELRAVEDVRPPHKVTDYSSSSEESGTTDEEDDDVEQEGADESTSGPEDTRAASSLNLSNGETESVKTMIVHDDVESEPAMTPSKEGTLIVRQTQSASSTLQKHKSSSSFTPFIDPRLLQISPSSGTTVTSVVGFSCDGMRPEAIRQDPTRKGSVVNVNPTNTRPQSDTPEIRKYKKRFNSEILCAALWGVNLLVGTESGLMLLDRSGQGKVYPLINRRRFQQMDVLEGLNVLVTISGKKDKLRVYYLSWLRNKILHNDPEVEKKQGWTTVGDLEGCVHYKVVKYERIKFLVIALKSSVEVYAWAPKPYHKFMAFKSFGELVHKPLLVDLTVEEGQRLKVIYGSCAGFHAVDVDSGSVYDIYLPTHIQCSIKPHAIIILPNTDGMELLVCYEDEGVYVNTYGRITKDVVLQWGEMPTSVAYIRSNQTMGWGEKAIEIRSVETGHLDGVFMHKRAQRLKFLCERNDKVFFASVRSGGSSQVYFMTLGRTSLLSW
# Chain of Misshapen-like kinase 1 (Homo sapiens) (Q8N4C8 whole entry, looked up): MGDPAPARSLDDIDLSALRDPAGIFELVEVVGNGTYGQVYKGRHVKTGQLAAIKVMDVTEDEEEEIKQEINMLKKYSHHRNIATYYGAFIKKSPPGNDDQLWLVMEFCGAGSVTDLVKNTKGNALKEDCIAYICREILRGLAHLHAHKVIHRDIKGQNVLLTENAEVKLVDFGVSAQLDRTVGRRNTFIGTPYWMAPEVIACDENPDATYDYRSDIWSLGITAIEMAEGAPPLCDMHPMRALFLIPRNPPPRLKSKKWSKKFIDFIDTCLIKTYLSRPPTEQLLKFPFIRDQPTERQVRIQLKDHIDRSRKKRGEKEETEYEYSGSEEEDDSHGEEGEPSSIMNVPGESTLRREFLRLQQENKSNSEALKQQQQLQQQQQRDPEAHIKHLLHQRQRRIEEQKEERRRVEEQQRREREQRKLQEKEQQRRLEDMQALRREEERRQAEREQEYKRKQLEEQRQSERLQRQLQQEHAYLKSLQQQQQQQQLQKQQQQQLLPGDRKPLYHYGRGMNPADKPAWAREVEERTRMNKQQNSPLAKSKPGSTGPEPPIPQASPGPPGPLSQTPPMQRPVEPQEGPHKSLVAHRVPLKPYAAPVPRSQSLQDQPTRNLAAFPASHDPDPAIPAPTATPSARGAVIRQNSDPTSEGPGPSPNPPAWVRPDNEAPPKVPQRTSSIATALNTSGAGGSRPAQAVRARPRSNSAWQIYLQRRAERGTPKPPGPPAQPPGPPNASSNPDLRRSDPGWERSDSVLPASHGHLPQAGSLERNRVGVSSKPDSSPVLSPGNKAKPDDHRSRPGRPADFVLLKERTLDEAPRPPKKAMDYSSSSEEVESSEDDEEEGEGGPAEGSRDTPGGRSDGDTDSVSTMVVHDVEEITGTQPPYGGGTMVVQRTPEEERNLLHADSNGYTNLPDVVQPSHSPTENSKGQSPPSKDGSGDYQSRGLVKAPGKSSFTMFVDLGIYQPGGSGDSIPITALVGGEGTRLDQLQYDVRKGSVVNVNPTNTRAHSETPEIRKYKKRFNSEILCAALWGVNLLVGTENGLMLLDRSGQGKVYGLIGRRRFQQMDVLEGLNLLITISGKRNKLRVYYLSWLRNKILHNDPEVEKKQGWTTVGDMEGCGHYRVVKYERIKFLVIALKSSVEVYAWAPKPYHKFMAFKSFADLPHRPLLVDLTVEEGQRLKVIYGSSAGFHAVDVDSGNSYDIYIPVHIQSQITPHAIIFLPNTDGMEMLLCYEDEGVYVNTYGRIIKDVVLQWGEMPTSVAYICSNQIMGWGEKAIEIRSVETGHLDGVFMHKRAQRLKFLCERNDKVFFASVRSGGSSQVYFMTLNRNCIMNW
Structure (SMILES),inhibition [1],inhibition [2],inhibition [3],inhibition [4],inhibition [5],inhibition [6],inhibition [7],inhibition [8],inhibition [9],inhibition [10]
N#Cc1cccc(Nc2ncc(-c3ccccc3)o2)c1,23.8%,2.21%,2.12%,5.1%,19.2%,3%,5.15%,4.16%,5.23%,-0.1%
Fc1cccc(COc2ccc(Nc3ncncc3C#Cc3ccccc3)cc2Cl)c1,15%,6%,4.44%,7.69%,15.9%,6.89%,9.95%,6.83%,8.97%,-0.45%
CS(=O)(=O)Nc1ccc(-c2cc(-c3ccccc3)cc(C(N)=O)c2N)cc1,16.6%,3.57%,2.74%,0.77%,10.4%,0.24%,0.83%,-1.12%,-0.76%,-1.2%
O=C(O[C@H]1CN[C@H](C#Cc2cc3ncnc(Nc4ccc5c(cnn5Cc5ccccc5)c4)c3s2)C1)N1CCOCC1,2.37%,-0.35%,-0.55%,-0.37%,1.62%,2.4%,4.54%,1.56%,5.49%,0.75%
CC(C)c1ccc(-c2cc(-c3c[nH]nc3-c3ccccn3)ccn2)cc1,53.8%,0.36%,2.47%,7.67%,37.6%,0.63%,-0.98%,1.18%,0.64%,0.06%
NS(=O)(=O)c1ccc(N/N=C2\C(=O)Nc3cccc(CCc4ccncc4)c32)cc1,16.9%,1.96%,3.3%,4%,10.8%,31.3%,48.9%,20.1%,29.8%,10.5%
CN1CCN(Cc2ccc(-c3cc4ncnc(Nc5ccc(OCc6cccc(F)c6)c(Cl)c5)c4s3)o2)CC1,8.74% and 16.5%,3.63% and 7.76%,3.91% and 8.23%,4.62% and 8.19%,7.44% and 13.7%,2.15% and 5.51%,5.38% and 9.4%,1.94% and 6.66%,4.21% and 9.14%,-0.84% and -1.22%
COC(=O)Nc1nc2cc(Oc3ccc(NC(=O)Nc4ccccc4)cc3)ccc2[nH]1,12.9%,3.88%,2.45%,5.15%,11.3%,3.7%,4.62%,5.39%,6.48%,-0.23%
Cc1cc(O)cc(C)c1/C=C/c1cncc(C(=O)OC(C)(C)C)c1,15.2%,4.02%,3.99%,6.01%,9.55%,3.56%,8.26%,2.81%,6.28%,0.35%
N#Cc1ccc2c(-c3ccnc(NC4CC4)n3)c(-c3ccc(F)cc3)nn2c1,46%,0.85%,3.35%,6%,30.2%,0.26%,1.31%,1.49%,1.55%,-1.26%
COc1ccccc1-c1cc(/C=C2\C(=O)Nc3ncc(Br)cc32)cc(Br)c1O,14%,6.54%,5.7%,5.71%,13.3%,6.41%,8.19%,7.78%,8.09%,2.55%
COc1ccc(-c2nn3ncccc3c2-c2ccnc(Nc3ccc(F)c(F)c3)n2)cc1,16.4%,6.07%,3.87%,9.98%,13.8%,6.88%,11.6%,5.53%,10.2%,-0.41%
Fc1ccc(Nc2nccc(-c3c(-c4ccc(C(F)(F)F)cc4)nn4ncccc34)n2)cc1F,2.77%,3.85%,3.88%,6.5%,4.38%,6.25%,7.23%,6.51%,5.09%,-0.69%
CS(=O)(=O)CCNCc1ccc(-c2ccc3ncnc(Nc4ccc(OCc5ccccc5)cc4)c3c2)o1,6.76%,2.75%,2.72%,5.38%,5.67%,3.24%,3.52%,5.36%,3.74%,0.02%
CCCNc1cccc(-n2ncc3c(N/N=C/c4ccncc4)ncnc32)c1,44.1%,1.7%,2.07%,5.44%,35.9%,4.12%,12.3%,5.92%,9.89%,1.77%
CCOc1ccc2c(-c3ccnc(Nc4cc(OC)cc(C(F)(F)F)c4)n3)cnn2n1,8.47%,0.11%,0.8%,2.19%,6.36%,0.03%,1.83%,-0.19%,2.45%,1.73%

Structure (SMILES),inhibition [1],inhibition [2],inhibition [3],inhibition [4],inhibition [5],inhibition [6],inhibition [7],inhibition [8],inhibition [9],inhibition [10]
O=C(Nc1n[nH]c2nnc(-c3cccnc3)cc12)C1CC1,20.3%,0.74%,3.42%,1.29%,13.1%,-0.95%,-0.48%,-2.99%,-0.37%,0.94%
CCS(=O)(=O)c1ccc(OC)c(Nc2ncc(-c3cccc(F)c3)o2)c1,19.2%,4.98%,5%,8.05%,16.1%,3.31%,8.63%,5.69%,8.4%,-0.55%
Cc1nnc(-c2cccc(-c3ccc(C(=O)NCC4CC4)cc3)c2)o1,14.1%,8.77%,4.7%,7.95%,14.7%,8.49%,9.93%,10.6%,10.4%,-0.42%
CCS(=O)(=O)c1ccc(OC)c(Nc2ncc(-c3cccc(C(C)=O)c3)o2)c1,10.2%,3.55%,2.6%,3.09%,8.97%,7.14%,13.3%,7.18%,12.6%,-0.19%
O=C(O[C@H]1CN[C@H](C#Cc2cc3ncnc(Nc4ccc5c(ccn5Cc5cc(F)ccc5F)c4)c3s2)C1)N1CCOCC1,5.63%,5.1%,5.26%,5.96%,5.37%,2.68%,4.43%,2.54%,1.92%,-1.74%
NS(=O)(=O)c1cccc(N/C=C2\C(=O)Nc3ccccc32)c1,78.2%,4.87%,5.35%,18.4%,70.2%,7.24%,26.1%,5.78%,21.2%,-1.63%
CC1(C)CC(n2cnc(-c3ccc(F)cc3)c2-c2ccnc(N)n2)CC(C)(C)N1,2.96%,1.4%,1.04%,1.2%,4.78%,-3.13%,-0.15%,-0.38%,-1.38%,-0.28%
COc1cccc(-n2ncc3c(N/N=C/c4ccc(C(=O)NCCN(C)C)cc4)ncnc32)c1,78.1%,2.77%,4.04%,23.1%,64.8%,4.6%,10.1%,4.33%,6.3%,-1.8%
Cc1cc(O)cc(C)c1/C=C/c1cncc(C(N)=O)c1,13.9%,2.17%,3.39%,4.8%,7.34%,2.44%,7.28%,2.17%,4.31%,-0.63%
COc1cc(N2CCN(C(C)C)CC2)ccc1Nc1nc(Nc2cccc(F)c2C(=O)O)c2cc[nH]c2n1,10.1%,4.86%,2.88%,4.85%,9.35%,5.23%,9.21%,5.03%,9.11%,-0.64%
Cn1c(-c2nonc2N)nc2cnccc21,26.2%,4.67%,4.45%,5.83%,16.6%,3.91%,3.75%,4.04%,5.05%,-0.57%
CNC(=O)c1ncccc1Nc1nc(Nc2cc3c(cc2OC)CCCN3C(=O)CN(C)C)nc2[nH]ccc12,6.26%,3.03%,3.53%,5.92%,7.79%,8.58%,12.8%,8.59%,7.84%,-2.11%
CN(c1ccc(NC(=O)NCCN2CCOCC2)cc1)c1ccnc(Nc2ccc(CS(C)(=O)=O)cc2)n1,14.7%,5.04%,7.12%,3.82%,7.42%,7.84%,18.8%,6.91%,13.6%,-1.2%
COc1c(C(N)=O)cc(-c2ccc(Cl)cc2)cc1-c1ccc(S(N)(=O)=O)cc1,5.7%,3.99%,3.65%,6.03%,7.24%,2.89%,4.76%,5.08%,4.15%,-1.15%
CN(C)CCNC(=O)Nc1ccc(N(C)c2ccnc(Nc3ccc(CS(C)(=O)=O)cc3)n2)cc1,14.6%,4.9%,4.12%,5.87%,10.1%,6.4%,11.4%,6.63%,6.98%,-0.89%
